Measurements from PubChem BioAssay.
The source made the active and inactive calls. Unless noted, the rule behind the calls is not given here.

How the values were obtained:
[1] = HepG2 liver cancer cell viability effects, profiling panel, resazurin fluorescence, 24 h, PK04 Diversity Set (AID 1172); details: higher = more signal
[2] = basal S. cerevisiae growth modulation, no modifier, primary screen, OD600, strain BY4716, 24 h, basal condition (AID 1173); details: OD600, 24 h, higher = more signal, called active from +8 up or from −8 down
[3] = MM1S myeloma cell viability, profiling panel, resazurin fluorescence, basal, 24 h, PK04 Diversity Set (AID 1174); details: higher = more signal, called active from +8 up or from −8 down;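 note: MM1S multiple myeloma cell line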
[4] = molecular target: Dihydroorotate dehydrogenase (quinone), mitochondrial (Plasmodium falciparum (isolate 3D7)) (UniProt Q08210); assay: PfDHODH enzyme inhibitors, primary screen, biochemical, C-terminal His tag, absorbance 600 nm (AID 1175); details: DCIP absorbance 600 nm, higher = more signal, called active from +8 up or from −8 down;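 note: recombinant parasite enzyme with a five histidine tag at its C terminus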
[5] = P. aeruginosa biofilm formation inhibitors, primary screen, strain PAO1, LB-PBS medium, absorbance 600 nm (AID 1176); details: P. aeruginosa PAO1 growth/biofilm, A600, 12 h; higher = more signal
[6] = S. cerevisiae RM11-1a growth modifiers, primary screen, strain RM11-1a, OD600, basal, 24 h (AID 1177); details: OD600, 24 h, higher = more signal, called active from +8 up or from −8 down;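 note: cultures grown under basal conditions with no added stressor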
[7] = E. coli acrAB mutant growth effects, primary screen, E. coli filamentation inducers, strain DRC39, OD650, 24 h (AID 1178); details: higher = more signal, called active from +8 up or from −8 down;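 note: growth measured as culture turbidity by optical density at 650 nm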
[8] = E. coli acrAB mutant growth effects, primary screen, E. coli filamentation inducers, strain DRC39, OD650, 48 h (AID 1179);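 note: screen aims at cell division blockers that make cells filament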; details: E. coli DRC39 delta-acrAB growth, higher = more signal, called active from +8 up or from −8 down
[9] = RPMI8226 myeloma cell viability, profiling panel, resazurin fluorescence, basal, 24 h, PK04 Diversity Set (AID 1180); details: higher = more signal;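 note: RPMI8826 multiple myeloma cell line at 5000 cells per well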
[10] = molecular target: E3 ubiquitin-protein ligase XIAP (Homo sapiens) (UniProt P98170); assay: XIAP binders, primary screen, biophysical, small-molecule microarray, fluorescence 635 nm (AID 1181); details: small-molecule microarray binding, higher = more signal;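 note: score merges 667 nm emission and signal to noise over triplicate slides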
[11] = tested on: XIP peptide (Xip251-270) binding; assay: small-molecule binders of XIP peptide, primary screen, biochemical, small-molecule microarray, fluorescence 635/667 nm, 0.1 µg/mL protein (AID 1182); details: fluorescent protein binding, 635 nm, higher = more signal, called active from +8 up or from −8 down
XIP peptide (Xip251-270) = assay: small-molecule binders of XIP peptide, primary screen, biochemical, small-molecule microarray, fluorescence 635/667 nm, 0.5 µg/mL protein (AID 1183); details: small-molecule microarray binding, fluorescence 635 nm; higher = more signal
[12] = Plasmodium falciparum growth inhibition, primary screen, strain 3D7, DAPI fluorescence, 100 nL (AID 1184);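 note: parasites grown inside human red blood cells in medium with human serum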; details: P. falciparum 3D7 growth, 3 d, higher = more signal
[13] = molecular target: Homeobox protein Hox-A13 (Mus musculus) (UniProt Q62424); assay: inhibitors of HoxA13-DNA binding, primary screen, biochemical, fluorescence polarization, labeled oligonucleotide (AID 1185); details: 15 min, higher = more signal, called active from +8 up or from −8 down
[14] = inhibitors of hydroxyurea-induced Chk1 phosphorylation, primary screen, imaging, HeLa, phospho-Chk1 antibody, percent positive cells (AID 1186); details: hydroxyurea-induced phospho-Chk1 immunofluorescence imaging, higher = more signal
[15] = inhibitors of hydroxyurea-induced Chk1 phosphorylation, primary screen, imaging, HeLa, phospho-Chk1 nuclear intensity (AID 1187); details: hydroxyurea-induced phospho-Chk1 immunofluorescence imaging, higher = more signal

Sequence of Dihydroorotate dehydrogenase (quinone), mitochondrial (Plasmodium falciparum (isolate 3D7)) (Q08210 whole entry, looked up): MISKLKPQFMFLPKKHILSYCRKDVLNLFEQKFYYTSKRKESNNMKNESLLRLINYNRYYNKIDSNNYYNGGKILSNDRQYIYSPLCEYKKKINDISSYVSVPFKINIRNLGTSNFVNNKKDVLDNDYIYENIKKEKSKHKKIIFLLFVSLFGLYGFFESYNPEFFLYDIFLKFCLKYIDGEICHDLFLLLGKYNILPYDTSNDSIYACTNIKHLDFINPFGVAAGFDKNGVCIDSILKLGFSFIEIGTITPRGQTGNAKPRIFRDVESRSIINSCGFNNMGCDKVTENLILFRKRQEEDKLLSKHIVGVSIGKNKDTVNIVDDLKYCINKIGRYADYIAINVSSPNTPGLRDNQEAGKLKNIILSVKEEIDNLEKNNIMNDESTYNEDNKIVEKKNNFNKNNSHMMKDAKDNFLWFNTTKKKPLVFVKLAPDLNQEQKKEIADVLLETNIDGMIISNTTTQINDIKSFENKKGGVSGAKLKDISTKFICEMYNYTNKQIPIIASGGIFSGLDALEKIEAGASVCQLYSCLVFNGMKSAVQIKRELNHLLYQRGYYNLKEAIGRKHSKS
Sequence of E3 ubiquitin-protein ligase XIAP (Homo sapiens) (P98170 whole entry, looked up): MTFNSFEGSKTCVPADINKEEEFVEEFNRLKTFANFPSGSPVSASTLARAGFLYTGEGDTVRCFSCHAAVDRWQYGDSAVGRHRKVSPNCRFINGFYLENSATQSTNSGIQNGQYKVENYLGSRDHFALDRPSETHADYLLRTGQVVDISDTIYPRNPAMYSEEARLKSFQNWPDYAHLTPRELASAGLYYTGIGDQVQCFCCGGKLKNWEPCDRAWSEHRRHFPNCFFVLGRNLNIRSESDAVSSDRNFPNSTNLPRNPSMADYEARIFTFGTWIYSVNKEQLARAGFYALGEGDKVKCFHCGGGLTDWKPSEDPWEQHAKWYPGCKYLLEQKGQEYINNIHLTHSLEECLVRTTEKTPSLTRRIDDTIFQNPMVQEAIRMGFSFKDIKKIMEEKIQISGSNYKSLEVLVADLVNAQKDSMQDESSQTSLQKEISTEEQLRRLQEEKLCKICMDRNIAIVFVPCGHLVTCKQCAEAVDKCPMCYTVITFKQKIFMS
Sequence of Homeobox protein Hox-A13 (Mus musculus) (Q62424 whole entry, looked up): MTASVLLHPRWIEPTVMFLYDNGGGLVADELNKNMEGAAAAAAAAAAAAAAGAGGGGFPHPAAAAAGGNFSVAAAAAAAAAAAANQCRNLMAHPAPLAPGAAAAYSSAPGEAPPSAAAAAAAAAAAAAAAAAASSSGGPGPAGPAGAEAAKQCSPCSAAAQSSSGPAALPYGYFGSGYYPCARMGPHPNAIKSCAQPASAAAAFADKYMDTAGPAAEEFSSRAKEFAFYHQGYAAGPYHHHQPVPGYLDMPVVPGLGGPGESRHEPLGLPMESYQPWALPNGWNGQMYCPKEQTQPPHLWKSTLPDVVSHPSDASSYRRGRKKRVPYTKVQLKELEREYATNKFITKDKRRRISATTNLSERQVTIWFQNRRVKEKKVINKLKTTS

Row | SMILES | z-score [1] | z-score [2] | z-score [3] | composite z-score [4] | z-score [5] | z-score [6] | z-score [7] | z-score [8] | z-score [9] | composite z-score [10] | composite z-score [11] | composite z-score (XIP peptide (Xip251-270)) | z-score [12] | z-score [13] | z-score [14] | z-score [15]
1 | CCOC(=O)C1=CC[C@@H](c2cccc(Cl)c2)N(S(=O)(=O)c2ccc(C)cc2)C1 | -0.36 | 0.255 (inactive) | -0.347 (inactive) | -1.54 (inactive) | -0.405 (inactive) | -0.188 (inactive) | 0.242 (inactive) | 1.2 (inactive) | -0.277 | -0.149 | 1.46 (inactive) | 0.662 | -0.639 | -1.21 (inactive) | -0.566 (inactive) | -0.272 (inactive)
2 | CCOC(=O)C[C@H]1[C@H](OC(=O)c2ccccc2-c2ccccc2)[C@@H](NC(=O)C2CCCCC2)c2cc(OCCCO)ccc2N1C(=O)Cc1ccc(OC)cc1 | -0.18 | 0.0422 (inactive) | -0.257 (inactive) | 0.0563 (inactive) | 0.0238 (inactive) | -0.508 (inactive) | -0.506 (inactive) | -0.657 (inactive) | -0.466 | -0.159 | 0.0141 (inactive) | 0.333 | 0.273 | -3.62 (inactive) | -0.0021 (inactive) | 0.223 (inactive)
3 | CCCNC(=O)[C@@H]1c2ccccc2C(=O)N(C(C)C)[C@H]1c1ccc(CO)cc1 | 0.321 | 0.121 (inactive) | 0.551 (inactive) | -0.185 (inactive) | 0.127 (inactive) | 0.846 (inactive) | 0.313 (inactive) | 1.31 (inactive) | 0.497 | -0.237 | 0.251 (inactive) | 0.658 | -0.473 | -1.88 (inactive) | -0.247 (inactive) | -0.333 (inactive)
4 | C=CCOC(=O)[C@H]1[C@@H]2C(=O)O[C@@H](c3ccccc3)[C@@H](c3ccccc3)N2[C@@H](c2ccc(OCCOC(=O)[C@H]3C[C@H]4C(=O)N[C@@H](CCCCNC(C)=O)C(=O)N4[C@H]3c3ccc(O)cc3)cc2)[C@]12C(=O)Nc1ccccc12 | 2.07 | -1.68 (inactive) | 1.74 (inactive) | -0.875 (inactive) | 2.52 (inactive) | -2.05 (inactive) | 2.63 (inactive) | 2.11 (inactive) | 1.11 | 0.0013 | 2.69 (inactive) | 0.685 | -1.72 | -1.06 (inactive) | 0.203 (inactive) | 0.261 (inactive)
5 | O=C1O[C@H](c2ccccc2)[C@H](c2ccccc2)N2[C@H]1[C@@H](C(=O)Nc1nc3ccccc3s1)[C@]1(C(=O)Nc3ccccc31)[C@H]2c1ccc(OCCO)cc1 | 0.0114 | 0.445 (inactive) | -1.08 (inactive) | -1.8 (inactive) | 3.02 (inactive) | 1.68 (inactive) | -0.476 (inactive) | 0.282 (inactive) | -2.02 | -0.356 | -0.434 (inactive) | 0.652 | -1.33 | 1.24 (inactive) | 0.0458 (inactive) | -0.0249 (inactive)
6 | COc1ccc([Si](C)(C)[C@@H]2[C@@H](CC(=O)N(CCO)Cc3ccccc3)O[C@]3(C(=O)N(Cc4cccc(N5CCOC5=O)c4)c4ccccc43)[C@H]2C)cc1 | -1.89 | 0.0608 (inactive) | -3.23 (inactive) | 0.0205 (inactive) | 1.76 (inactive) | 2.67 (inactive) | 0.577 (inactive) | -0.463 (inactive) | -2.42 | -0.02 | 1.18 (inactive) | 0.799 | -2.16 | -2.52 (inactive) | 0.437 (inactive) | -0.0407 (inactive)
7 | CC1=C([C@H](O)CCc2ccccc2)[C@H](CO)[C@@H]2C(=O)N(C)C(=O)[C@@H]2C1 | -0.0457 | -2.32 (inactive) | -0.382 (inactive) | -1.2 (inactive) | 0.176 (inactive) | 0.291 (inactive) | 0.15 (inactive) | 0.181 (inactive) | 0.149 | -0.152 | -0.0688 (inactive) | 0.389 | 0.306 | -4.05 (inactive) | -0.296 (inactive) | -0.528 (inactive)
8 | COC(=O)[C@@]1(Cc2ccc(OC)cc2)[C@H]2c3cc(C(=O)N(C)C)n(Cc4ccc(Cl)c(C(F)(F)F)c4)c3C[C@H]2CN1C(=O)c1ccccc1 | -1.21 | 1.86 (inactive) | -2.74 (inactive) | 0.381 (inactive) | 0.812 (inactive) | 0.673 (inactive) | -0.505 (inactive) | -0.0176 (inactive) | -2.7 | 0.216 | -0.0177 (inactive) | 0.267 | -1.48 | -3.47 (inactive) | 0.472 (inactive) | 0.127 (inactive)
9 | COC(=O)[C@@]1(Cc2ccccc2)[C@H]2c3cc(C(=O)N(C)C)n(CCN4CNCC4=O)c3C[C@H]2CN1C(=O)c1ccccc1 | 0.0001 | 1.13 (inactive) | -0.473 (inactive) | 0.0849 (inactive) | -0.0703 (inactive) | 0.0591 (inactive) | -0.459 (inactive) | -0.217 (inactive) | 0.432 | 0.404 | 0.858 (inactive) | 1.01 | -0.17 | -2.94 (inactive) | -0.232 (inactive) | -0.33 (inactive)
10 | Cc1cc(C)c(C(O)C2C=CC3C(=O)N(c4ccccc4)C(=O)C3N2Nc2ccc(C(C)C)cc2)c(C)c1 (stereo not given) | -1.47 | 0.626 (inactive) | -1.8 (inactive) | 0.68 (inactive) | 1.28 (inactive) | 1.58 (inactive) | -0.841 (inactive) | -0.876 (inactive) | -1.08 | -0.387 | 1.21 (inactive) | 0.736 | -0.701 | -3.21 (inactive) | 0.609 (inactive) | 0.335 (inactive)
